Source: PubChem
ATXN viability: reduces viability in counter-screen for ATXN expression inhibitors. S2 cells (HEK-293 line with an ATXN2-luciferase reporter) viability, CellTiter-Fluor protease fluorescence, 24 h. Potency, µM (series often up to 56.7 µM), actives largely listed as cytotoxic. 0.49% of 400,000 active. AID 651635; note: nearly all actives have a fitted effect of over 40% in size
HepG2 viability: counter-screen for TGF-b inhibitors: cytotoxicity in HepG2 cells; Potency, µM (titrated, usually from 46.1 µM), for the others: top-dose activity change, negative = cytotoxicity, usual class: cytotoxic; HepG2 CAGA-GFP viability, ATP luminescence, 18 h; AID 588856; 0.76% of 410,000 active
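HepG2 CAGA-GFP cells (1000/well, DMEM with 1% FBS) received compound, then TGF-beta at 500 pg/mL final, and were incubated 18 hours at 37 degrees C. Viability was read by CellTiter-Glo luminescence. Media-only wells were set as complete cell-killing and DMSO as no toxicity.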
Nrf2 inh: inhibitors of Nrf2 signaling. Potency, µM (series often up to 46 µM), inactives show at the highest dose activity change, negative = inhibition, usual class: inhibitors. 2.1% of 360,000 active. A549 ARE-Fluc reporter, luciferase luminescence, 18-24 h. AID 504444; note: % is set by controls: 0 for no effect and ±100 for the full control effect; nearly all actives have a fitted effect of over 60% in size
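In this cell-based qHTS, ARE-driven firefly luciferase in A549 cells reports Nrf2 activity; the luminescent signal after BugLite lysis is the measured value, with a prior CellTiter-Fluor read for cell health.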
ATXN2 expr inh: reduces ATXN2 reporter expression in HEK-293 cells; HEK-293 ATXN2-luciferase reporter, luminescence, 24 h; Potency, µM (series often up to 57 µM), inactives show at the top dose activity change, negative = inhibition, hits mostly inhibitors; 0.72% of 360,000 active; note: % is set by controls: 0 for no effect and ±100 for the full control effect; nearly all actives have a fitted effect of over 55% in size
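ATXN2-luciferase reporter cells (luciferase flanked by upstream and downstream ATXN2 gene portions) were treated 24 h at 37 °C with compounds at up to 57 uM. SteadyGlo luminescence gave expression; GF-AFC fluorescence gave viability.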
TGFb inhibitor: blocks TGF-b signaling. HepG2 CAGA-GFP TGF-b/SMAD3 reporter, GFP fluorescence, 18 h; TGF-beta stimulated, 500 pg/mL final. Potency, µM (doses to about 46.1 µM), for inactives: top-dose activity, negative = inhibition, hits mostly inhibitors. 1.2% of 410,000 active; note: % is set by controls: 0 for no effect and ±100 for the full control effect; nearly all actives have a fitted effect of over 65% in size
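Inhibition of TGF-beta-driven CAGA-GFP reporter expression in HEPG2 cells is measured by cellular GFP fluorescence after 18 h stimulation with 500 pg/mL recombinant TGF-beta in 1% FBS medium at 37 degrees C.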
A549 viability: kills or reduces viability of A549 cells in Nrf2 counter-screen | A549 ARE-Fluc cells, CellTiter-Fluor viability, 18-24 h | Potency, µM (highest dose often 46 µM), without a hit: at the highest dose activity change, negative = cytotoxicity, usual class: inhibitors | 0.16% of 390,000 active | AID 504648; note: % is set by controls: 0 for no effect and ±100 for the full control effect
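Cytotoxicity counterscreen: CellTiter-Fluor fluorescence was measured in A549 ARE_Fluc cells after 18-24 h of compound exposure in a concentration series. The subsequent BugLite luminescent read reports ARE-luciferase activity.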
* marks the source's active call; other numbers are inactive results; i = inactive; ? = inconclusive; nt = no result shown; [ ] = another dose, or the depositor's remark. A selection: hits, their analogues and other compounds. The true share with any hit is near 3.8%. Calls come from the whole dose curve; as a rule, active = well fitted curve in the direction sought with a large enough effect; inconclusive = small, poorly fitted or top-dose-only effect, or another doubt; inactive = no such curve, though single readings can be large; an effect the other way counts as inactive or inconclusive. Potency is the fitted concentration of half-maximal effect.

SMILES	ATXN viability	HepG2 viability	Nrf2 inh	ATXN2 expr inh	TGFb inhibitor	A549 viability
CCOc1ccc(-c2nnc(SCC(=O)Nc3ccc4c(c3)c3ccccc3n4CC)n2N)cc1	nt	-77%	?	32µM*	?	?
O=C(Nc1ccc2oc(=O)ccc2c1)c1ccc(-c2cccc([N+](=O)[O-])c2)o1	nt	22%	23µM*	-38%	34%	?
CCOc1cc2c3c(c1)C1(Nc4ccccc4S1)C(=O)N3C(C)(C)CC2C (stereo unspecified)	i	-35%	?	-12%	13µM*	-15%[1.84 µM]
CCCC(=O)N1CCC1(C)C(=O)Nc1ccc2c(c1)OCCO2 (stereo unspecified)	i	9%	nt	3%	1%	nt
CCc1ccc(C2c3c(-c4cc(C)ccc4O)n[nH]c3C(=O)N2Cc2cccnc2)cc1 (stereo unspecified)	nt	20µM*	-1%	?	?	-7%
O=[N+]([O-])c1cc(Br)c(Nc2ccccc2)c([N+](=O)[O-])c1	13µM*	-121%	?	nt	18µM*	-21%
O=S(=O)(Nc1cc(Br)cc2cccnc12)c1ccccc1	nt	1%	?	nt	8.9µM*	?
COc1cc(NC(=O)COc2ccccc2Cl)ccc1NC(=O)c1cccs1	i	-42%	-5%	6%	-9%	2%
COc1ccccc1-c1ccc([C@@H]2C[C@H]3[C@@H](CN2)CON3C)cc1	i	-1%	nt	7%	14%	nt
C=CCn1cc(CN2CCC(C(=O)Nc3cccc(-c4cccc(Cl)c4)c3)CC2)c(C)n1	?	16µM*	11%	nt	?	-9%
C=CCC[C@@H](Cc1ccc(F)cc1)C(=O)OC[C@@H](Cc1c[nH]c2ccccc12)NC(=O)[C@@H](CC=C)CC(=O)NCCO	32µM*	-71%	?	?	?	-21%
COc1ccc(S(=O)(=O)c2c(SC)nn(CC(=O)Nc3ccc(C)c(Cl)c3)c2N)cc1	?	5%	23µM*	?	7.1µM*	?
Cc1cccc2cc(CN(Cc3ccccc3)Cc3nnnn3Cc3ccccc3)c(=O)[nH]c12	nt	-3%	?	nt	3%	-18%
Cc1nc2c(C(=O)NCc3ccco3)cnn2c(C)c1Cc1ccc(F)cc1Cl	i	-12%	?	-25%	-5%	-19%
CCN(CC)c1ccc(C(=C2C=CC(=[N+](CC)CC)C=C2)c2ccc(N(CC)CC)cc2)cc1	nt	11µM*	5.8µM*	?	2.2µM*	7.3µM*
O=C(Nc1ccc(NC(=O)c2ccco2)cc1)c1ccc2c(c1)OCCO2	?	6%	?	16µM*	6%	-14%
CCC1=C(c2ccc(C)cc2)S(=O)(=O)N=C1N1CCC(C(=O)NCc2ccc(C)cc2)CC1	nt	-35%	-43%	nt	?	-6%
CCOc1ccc2cc(S(=O)(=O)N3CCCCC3)ccc2c1	i	18µM*	?	-17%	-24%	0%
COc1ccccc1NC(=O)C1=C(C)Nc2nc(SCc3ccccc3)nn2C1c1cccs1 (stereo unspecified)	nt	-7%	-24%[9.27 µM]	nt	-1%	0%
O=c1c2ccccc2ncn1CCCSc1ccc(Cl)cc1	i	-19%	17%	-2%	-1%	11%
Cc1ccc(C(N)=O)cc1Nc1nccc(-c2cn(C(C)C)c3cnccc23)n1	nt	nt	nt	12µM*	nt	nt
CC1=C/C(=C(\c2cc(C)c(O)c(Br)c2)c2ccccc2S(=O)(=O)O)C=C(Br)C1=O	11µM*	-39%	?	?	-15%	16µM*
Cc1cc(/C=C2\SC(=Nc3ccccc3)NC2=O)c(C)n1-c1ccc(S(N)(=O)=O)cc1	i	-51%	nt	?	13µM*	8.2µM*
O=S(=O)(c1ccc(Cl)cc1)N1CCN(c2ncnc3sccc23)CC1	i	-25%	21µM*	-34%	?	-6%
CC(=O)OCCCNc1cc(Sc2ccc(C)cc2)c2nonc2c1[N+](=O)[O-]	?	-27%	-41%	-62%	-5%	?
SMILES	ATXN viability	HepG2 viability	Nrf2 inh	ATXN2 expr inh	TGFb inhibitor	A549 viability
CCOc1ccc2[nH]c3c(N4CCN(c5ccccn5)CC4)ncnc3c2c1	i	-43%	nt	?	-8%	-18%
CCN(C[C@H]1N[C@@](CC)(C(=O)OC)[C@H]2C(=O)N(Cc3ccccc3)C(=O)[C@@H]12)C(=O)c1ccc(C(C)(C)C)cc1	16µM*	-65%	?	?	?	?
Oc1ccc(NCc2ccccc2F)c2cccnc12	nt	nt	-5%	nt	nt	-5%
CCOc1ccc(N2CC(c3nc4ccccc4n3CCCCOc3ccc(OC)cc3)CC2=O)cc1 (stereo unspecified)	?	-32%	?	?	?	?
CO[C@H]1C=CO[C@@]2(C)Oc3c(C)c(O)c4c(O)c(c(C=NN5CCN(C)CC5)c(O)c4c3C2=O)NC(=O)C(C)=CC=C[C@H](C)[C@H](O)[C@@H](C)[C@@H](O)[C@@H](C)[C@H](OC(C)=O)[C@@H]1C	28µM*	-15%	?	19%	-26%	?
Cc1cc(-c2ccc(C)c(S(=O)(=O)N(C)c3ccc(C)c(C)c3)c2)on1	nt	-27%	?	nt	-23%	17%
O=C(O)/C=C/c1ccc([N+](=O)[O-])o1	i	15%	?	3%	7%	-3%
COc1ccc(-c2cn(-c3ccc(OC)cc3)c3[n+]2-c2ccccc2CC3)cc1	?	-22%	?	?	?	-5%
Cc1cc2ccc3ccccc3c2cc1CN(C)C	i	-39%	?	28%	16µM*	2%
O=C(CCn1cnc(-c2ccccc2)c1-c1ccccc1)N/N=C/c1ccc(O)cc1	?	-16%	-19%	-34%	0%	-21%
CC1=C(C(=O)OC2CCCCCC2)C(c2cccc(Cl)c2)CC(=O)N1 (stereo unspecified)	i	-43%	16µM*	-29%	?	1%
C(=C\c1ccccc1)/CN1CCN(C(c2ccnc3ccccc23)c2nnnn2C2CCCC2)CC1 (stereo unspecified)	?	-44%	nt	-26%	10µM*	nt
CC(C)N1C[C@@H](Sc2ccccn2)C[C@H]1C(=O)Nc1ccc2c(c1)Nc1ccccc1CC2	i	nt	nt	nt	nt	nt
Cc1c(C(=O)OCC(O)=C(C#N)c2nc3ccccc3[nH]2)oc2ccc(Br)cc12	i	-10%	-7%	0%	0%	3%
CN(CCCNC(=O)Cn1ncc2c([nH]c3ccccc32)c1=O)Cc1ccccc1	i	-37%	3%	-3%	-22%	6%
COc1ccc(C)cc1Nc1n[n+](-c2ccccc2)c(-c2c(Cl)cccc2Cl)s1	11µM*	13µM*	?	0%	?	?
Cc1cc(C(=O)Nc2cnc3ccccc3c2)ccc1[N+](=O)[O-]	i	21%	?	29%[11.3 µM]	2%	-3%
CCOC(=O)c1cccc(NC(=O)c2cnc3sc(N4CCOCC4)nn3c2=O)c1	i	-7%	-28%	-10%	0%	-4%
CC(=O)N1CCc2c(sc3c2c(=O)n(-c2ccccc2Cl)c(=O)n3C)C1	i	4%	nt	2%	0%	2%
